Screening results: PubChem BioAssay, several laboratories
Keap1-Nrf2 PPI = Keap1-Nrf2 (human) interaction inhibition; Q14145; Keap1 Kelch-Nrf2 peptide fluorescence polarization, 1536-well; inhibition, % at 9.4 µM; actives 0.15% (n = 340,000); AID 504523; in the data active = inhibition above about 12%;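 note: human Keap1 Kelch domain with fluorescein labeled Nrf2 9mer peptide probe; 0% = neutral control wells and 100% = peptide positive control; higher means more block of Keap1 binding to Nrf2 peptide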
C-LANA FP = KSHV C-LANA DNA binding inhibition | MBP-C-LANA/FAM-LBS DNA binding, fluorescence polarization | inhibition, % at 9 µM | actives 0.078% (n = 340,000);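 active = highest replicate inhibition at or above 60% at 9 µM, even if other replicates fall short; inactive = all replicates below 60% inhibition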;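 note: 0% = neutral control wells and 100% = 4 µM acridine orange control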
Cardiac RTF inh = cardiac RTF calcium desensitization; inhibition, % at 7.15 µM; AID 493244; actives 0.12% (n = 340,000); IANBD-labeled cardiac RTF, Ca2+ fluorescence;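 active = inhibition above the mean inhibition of all tested compounds plus 3 SD, cut at about 17% in these data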;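 note: assay run at fixed EC70 calcium of 1.6 mM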
RTF Ca sens act = increases calcium sensitivity of human cardiac regulated thin filaments | P19429+P45379 | IANBD-labeled TnC RTF fluorescence at EC20 calcium; 0% EC20 calcium, 100% full calcium | activation, % at 7.2 µM | actives 0.24% (n = 340,000) | AID 493008;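 active = activation above the mean over all tested compounds plus 3 SD, cut at about 30% in these data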;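 note: rise in fluorescence read as greater calcium sensitivity of cardiac thin filaments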
eLon inh = inhibits E. coli Lon protease; P0A9M0; purified E. coli Lon protease, fluorescence polarization; inhibition, % at 7.94 µM; actives 0.42% (n = 360,000); in the data active = inhibition above about 13%, passing the limit was not always enough;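 note: 0% = enzyme with probe and DMSO and 100% = no enzyme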
Target sequence (P0A9M0 whole entry, looked up): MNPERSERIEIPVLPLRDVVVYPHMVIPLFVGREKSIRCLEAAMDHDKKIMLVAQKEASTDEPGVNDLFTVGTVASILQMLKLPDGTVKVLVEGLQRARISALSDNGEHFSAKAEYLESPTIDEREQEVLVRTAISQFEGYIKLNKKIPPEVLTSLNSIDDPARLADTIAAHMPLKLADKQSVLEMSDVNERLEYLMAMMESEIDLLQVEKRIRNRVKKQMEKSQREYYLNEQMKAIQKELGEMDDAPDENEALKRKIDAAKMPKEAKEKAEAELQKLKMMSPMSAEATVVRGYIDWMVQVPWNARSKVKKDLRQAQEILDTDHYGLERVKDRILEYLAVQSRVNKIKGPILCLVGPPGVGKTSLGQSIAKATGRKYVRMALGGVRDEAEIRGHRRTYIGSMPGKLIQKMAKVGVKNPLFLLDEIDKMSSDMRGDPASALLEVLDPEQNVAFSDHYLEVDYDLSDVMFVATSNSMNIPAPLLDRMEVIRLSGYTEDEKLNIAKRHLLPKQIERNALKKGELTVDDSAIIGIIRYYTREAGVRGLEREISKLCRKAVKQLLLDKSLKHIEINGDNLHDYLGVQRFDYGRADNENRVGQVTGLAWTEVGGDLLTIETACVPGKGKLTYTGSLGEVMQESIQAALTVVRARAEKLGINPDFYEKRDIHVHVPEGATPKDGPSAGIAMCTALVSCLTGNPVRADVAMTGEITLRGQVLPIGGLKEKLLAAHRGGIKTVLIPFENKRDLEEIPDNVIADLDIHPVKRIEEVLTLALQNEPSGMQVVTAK
E coli Lon conf = confirmation of E. coli Lon protease inhibitors. shares compounds with eLon inh. purified E. coli Lon, fluorescence polarization. inhibition, % at 7.94 µM. actives 31% (n = 1,400). AID 602230; in the data active = inhibition above about 16%;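 note: 0% = enzyme with probe and DMSO and 100% = no enzyme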
Active calls of the source: *; i = inactive; u = inconclusive; x = not tested or not shown; + = active, no number. In the library only some 0.82% were active in any assay of this set; here they are far more common.

SMILES | Keap1-Nrf2 PPI | C-LANA FP | Cardiac RTF inh | RTF Ca sens act | eLon inh | E coli Lon conf
CS(=O)(=O)c1ccc(Cl)c(NC(=O)COC(=O)c2cccc(C#N)c2)c1 | -1 | 0 | -9 | -2 | 4 | x
CCCc1c(C(=O)N/N=C(\CC)c2ccccc2)nnn1-c1nonc1N | x | x | x | x | -6 | x
C=CCNc1nc(Nc2ccc(OC)c(OC)c2)c2sc(-c3ccccc3)cc2n1 | x | x | x | x | -14 | x
CO/N=C\CC(=O)Nc1ccc(Cl)c(Cl)c1 | -1 | 1 | -3 | 5 | 17* | 14
CCn1c(CSc2nnc3ccccn23)nc2cc(C(=O)O)ccc21 | -1 | 3 | -5 | 14 | 52* | 42*
COc1ccc(OC)c(C(=O)COC(=O)c2cc(C)oc2C)c1 | -2 | -1 | -6 | -9 | 27* | -7
CCn1cc(CN2CCC(n3nccc3NC(=O)c3ccccc3C)CC2)c(C)n1 | -1 | 1 | -4 | -7 | 45* | -5
COc1cccc(CNC(=O)[C@@H]2CCCN2C(=O)[C@@H]2CCCN2C(=O)c2cccs2)c1 | x | x | x | x | -5 | x
CCOC(=O)C1CCN(CC(=O)Nc2cc(S(=O)(=O)N3CCCCC3)ccc2Cl)CC1 | -1 | -1 | 7 | -5 | 23* | 3
C[C@H](O)[C@@H]1CN2CCc3c([nH]c4ccccc34)[C@@H]2C[C@@H]1N(C)C(=S)NCCc1ccccc1 | x | x | x | x | 197* | 121*
CCCNC(=O)C1(C)CCCN(Cc2ccccc2C#N)C1 (stereo unspecified) | x | x | x | x | -2 | x
O=C1CCC([N+](=O)[O-])C(c2ccccc2F)N1 (stereo unspecified) | 0 | 0 | -1 | 4 | 4 | x
COc1ccc(OCCN2CCC(C(=O)NC(c3ccc(F)cc3)c3ccc4ccccc4n3)CC2)cc1 (stereo unspecified) | x | x | x | x | 24* | -16
CC(NC(=O)COC(=O)C12CC3CC(CC(Br)(C3)C1)C2)c1ccccc1 (stereo unspecified) | 4 | 1 | -6 | -1 | 26* | -1
COc1ccc(C2Nc3ccccc3NC3=C2C(=O)CC(C)(C)C3)cc1O (stereo unspecified) | 4 | 6 | -6 | 2 | 19* | 9
COc1ccc2[nH]cc(CCNC(=O)CC[C@H]3O[C@@H](n4cc(C)c(=O)[nH]c4=O)C[C@@H]3O)c2c1 | -2 | 0 | -2 | 5 | 13* | 0
CCn1nnc(C(=O)O)c1C(=O)O | -2 | -1 | -19 | -1 | 16* | -8
COc1ccc(Oc2nc(C)cc(C)c2S(=O)(=O)c2ccc(C)cc2)cc1 | -3 | -2 | 8 | 9 | 18* | -4
Cc1c(Cc2ccccc2)c(=O)oc2cc(OCC(=O)N3CCC(C(=O)O)CC3)ccc12 | 6 | 1 | -5 | 1 | -8 | x
O=C(N=Nc1c(O)[nH]c2ccc(Br)cc12)c1ccco1 | x | x | x | x | -19 | x
CCOc1ccc(NC(=O)CSC2=NCCN2)cc1 | -2 | 2 | 3 | 5 | 45* | 4
O=c1c(-c2ccc(Cl)cc2)c[nH]n1-c1ccccc1 | -2 | 0 | -5 | -2 | 18* | 0
COC(=O)N/N=C\c1cc2c(cc1Br)OCO2 | 0 | -1 | 4 | 5 | 18* | -6
CCOC(=O)/C(C#N)=C\c1cc(C)n(-c2ccccc2)c1C | 0 | -2 | -12 | 4 | -2 | x
O=C(NCc1cc([N+](=O)[O-])ccc1O)c1cc(-c2ccncc2)nc2ccccc12 | -4 | 1 | -10 | -4 | -8 | x
SMILES | Keap1-Nrf2 PPI | C-LANA FP | Cardiac RTF inh | RTF Ca sens act | eLon inh | E coli Lon conf
CCCn1c(C(C)Nc2nc(C)cs2)nc2cc(Cl)c(Cl)cc21 (stereo unspecified) | -1 | 1 | -6 | -2 | 116* | -2
COc1ccc(/C=N/c2c(-c3ccco3)nc3ccccn23)cc1OC | u | 3 | -2 | 3 | 32* | -3
CC(C)C1OC(c2cccc(NC(=O)c3cccs3)c2)OCC1(C)C (stereo unspecified) | 1 | 1 | -14 | -2 | 3 | x
O=C(CSc1nnc2c(n1)[nH]c1ccccc12)Nc1ccc(S(=O)(=O)Nc2ncccn2)cc1 | -2 | 1 | -9 | -1 | 18* | 28*
CC(=O)Nc1cccc2c1C(=O)N(c1cccc(C)c1)C2=O | 1 | 0 | -2 | 2 | 7 | x
O=C(N/N=C/c1ccccc1)c1ccc(N2CCCC2=O)cc1 | 0 | 1 | -6 | 6 | -2 | x
COc1ccccc1N1CCN(C2CCCN(C(=O)CCc3cnn(C)c3)C2)CC1 (stereo unspecified) | -3 | 0 | 0 | -5 | 7 | x
CN(C)c1ccc(N=C/C=C2\N(C)c3ccccc3C2(C)C)cc1 | -25 | -9 | -2 | -1 | -2 | x
CCn1c(=O)c(CCC(=O)N2CCN(c3ccccn3)CC2)c(C)c2c(C)nn(-c3cccc(C)c3)c21 | -4 | 0 | 7 | 5 | 2 | x
CC1(C)CC(=O)C(C=Nc2ccc(C(=O)c3ccccc3)cc2N=CC2=C(O)CC(C)(C)CC2=O)=C(O)C1 | -7 | 1 | -82 | 44* | 13* | -20
CCOC(=O)[C@]12CCC=C1N(Cc1ccco1)C(=O)[C@H](CC(=O)N1CCCCC1)C2 | x | x | x | x | 4 | x
O=C(OCC(=O)N1CCN(S(=O)(=O)c2ccccc2)CC1)C1CCC1 | 0 | 0 | 1 | 7 | -5 | x
COc1cccc(-n2c(Cc3cc(=O)[nH]c(=O)[nH]3)nnc2SCC(=O)N2CCCCC2)c1 | -3 | 5 | -10 | 5 | 16* | 23*
Cc1ccccc1-c1cnc2c(c1)C(=O)N([C@@H](C)CO)C[C@@H](C)[C@H](CN(C)Cc1ccccc1F)O2 | x | x | x | x | 1 | x
COc1cccc(-c2cnc(C(O)c3cc(C)ccc3C)[nH]2)c1 (stereo unspecified) | x | x | x | x | -1 | x
CC1(c2nnnn2Cc2ccccc2)CCC(=O)N1CC1CCCCC1 (stereo unspecified) | x | x | x | x | -5 | x
COC(=O)c1ccc(Cn2c(C)c(C(=O)NCc3ccco3)sc2=O)o1 | x | x | x | x | -4 | x
O=c1nc2c(O)cccn2c2c1c(=O)[nH]c1ccccc12 | 4 | 18 | -45 | 40* | 156* | 142*
Cc1ccc2c(c1)c1c(n2CC(O)CNC2CCCCC2)CCCC1 (stereo unspecified) | -1 | 2 | -3 | 12 | 28* | 6
Cc1noc(C)c1C(=O)N1CCC1(C)C(=O)NS(=O)(=O)c1cccc(Cl)c1 (stereo unspecified) | x | x | x | x | 21 | x
